Experimental data published in PubChem BioAssay (Tox21).
Inconclusive results are not listed. Calls of active or inactive are those of the source. Calls follow the shape of the dose curve; as a rule, active = well fitted activation curve with a large enough effect in the signal ratio in the repeat runs (not every such curve was filed as active); inconclusive = weak or mixed curves; inactive = flat fitted curve, though single readings scatter; the % refers to the signal ratio.

Assay: qHTS assay to identify small molecule agonists of the TGF-beta/Smad signaling pathway (AID 1346859)
Details: SBE-bla HEK293T, TGF-beta/Smad beta-lactamase reporter, 5 h; series mostly up to 76.8 µM; activation: at the top concentration
Excerpt: U.S. Tox21 Program National Center for Advancing Translational Sciences [NCATS] NIH Chemical Genomics Center [NCGC] U.S. Environmental Protection Agency [EPA] National Institutes of Environmental Health Sciences [NIEHS] National Toxicology Program [NTP] U.S. Food and Drug Administration [FDA] Tox21 Assay Overview: Transforming growth factor beta (TGF-beta) superfamily consists of a large number of structurally related dimeric proteins that act as hormones or local mediators in regulating a wide range of biological functions. This superfamily includes TGF-betas themselves, the bone morphogenetic proteins (BMPs) and the activins. These ligands induce oligomerization of serine/threonine receptor kinases and phosphorylate the cytoplasmic signaling molecules of Smad protein family. CellSensor SBE-bla HEK 293T cell line (Life Technologies, Carlsbad, CA), responsive to TGF-beta was used to screen Tox21 10K compound library for identification of agonists/antagonists of the Smad signaling pathway. This cell line contains a beta-lactamase reporter gene under control of the Smad binding element (SBE) stably integrated into HEK 293T cells.
Tox21 Assay Protocol Summary: SBE-bla HEK 293T cells were dispensed at 4,000/well in 6 uL of assay medium into black wall/clear-bottom 1536-well plates using a Multidrop Combi (ThermoFisher Scientific, Waltham, MA) dispenser. After the assay plates were incubated at 37 C and 5% CO2 for an overnight, 23 nL of compounds dissolved in DMSO, positive controls or DMSO only was transferred to the assay plate by a Pintool station (Kalypsys, San Diego, CA). The assay plates were incubated at 37 C and 5% CO2 for 5 hr. One uL of LiveBLAzer B/G FRET substrate (Life Technologies) was added using a Flying Reagent Dispenser (Aurora Discovery, San Diego, CA) and the plates were incubated at room temperature for 2 hr. Fluorescence intensity (405 nm excitation, 460 nm and 530 nm emissions) was measured using an Envision plate reader (PerkinElmer, Shelton, CT).
% is scaled to controls: 0 for no effect and ±100 for the full control effect.

SMILES	activation	Potency
Cc1cc(C(C)(C)C)cc(C)c1CC1=NCCN1	-1.81% [at 35.3 µM] (inactive)	–
CN(C)C(=O)COC(=O)Cc1ccc(OC(=O)c2ccc(N=C(N)N)cc2)cc1	-0.0415% [at 35.3 µM] (inactive)	–
CC1=CCC(=C(C)C)CC1	-0.953% (inactive)	–
O=C(O)c1cccc(C(F)(F)F)c1	-3.94% (inactive)	–
CN1CCC[C@@H]1CCO[C@](C)(c1ccccc1)c1ccc(Cl)cc1	-4.31% [at 35.3 µM] (inactive)	–
Nc1nc2c(ncn2COCCO)c(=O)[nH]1	0.139% [at 35.3 µM] (inactive)	–
Cc1c(C)c2c(c(C)c1OC(=O)c1cccnc1)CC[C@@](C)(CCC[C@H](C)CCC[C@H](C)CCCC(C)C)O2	-0.171% [at 35.3 µM] (inactive)	–
OC1CCCc2ccccc21 (stereo not given)	1.73% (inactive)	–
Cc1ccc(N/N=c2\c(=O)cc/c(=N\Nc3ccc(S(=O)(=O)O)cc3)c2=O)c(C)c1	-0.344% (inactive)	–
CCCCCCCC/C=C\CCCCCCCCN	0.374% [at 35.3 µM] (inactive)	–
CN(C)[C@@H](CCOc1cccc2ccccc12)c1ccccc1	-2.96% [at 35.3 µM] (inactive)	–
COc1c(C)c2c(c(O)c1C/C=C(\C)CCC(=O)OCCN1CCOCC1)C(=O)OC2	-8.08% [at 35.3 µM] (inactive)	–
CCO[C@@H]1O[C@H](C(COCc2ccccc2)OCc2ccccc2)[C@H](OCc2ccccc2)[C@H]1O (stereo not given in full)	2.71% [at 35.3 µM] (inactive)	–
CN(C)CCN1CCN(c2cccc(Cl)c2)C1=O	8% [at 35.3 µM] (inactive)	–
c1cnccn1	6.47% (inactive)	–
NC(=O)c1cccc([N+](=O)[O-])c1	1.84% (inactive)	–
COc1ccc2c(c1)c(CC(=O)OC/C=C(\C)CC/C=C(\C)CCC=C(C)C)c(C)n2C(=O)c1ccc(Cl)cc1	-1.05% [at 35.3 µM] (inactive)	–
CCC(C)n1ncn(-c2ccc(N3CCN(c4ccc(OC[C@H]5CO[C@](Cn6cncn6)(c6ccc(Cl)cc6Cl)O5)cc4)CC3)cc2)c1=O (stereo not given in full)	3.33% [at 35.3 µM] (inactive)	–
CC(N=C(NC#N)Nc1ccncc1)C(C)(C)C (stereo not given)	6.58% [at 35.3 µM] (inactive)	–
CCc1ccc(Br)cc1	1.03% (inactive)	–

SMILES	activation	Potency
CC/C=C\CCCCCO	-0.147% (inactive)	–
C=CC(=O)OCCOC(=O)C=C	1.18% (inactive)	–
CC(C)(c1cc(Br)c(OCC(Br)CBr)c(Br)c1)c1cc(Br)c(OCC(Br)CBr)c(Br)c1 (stereo not given)	11.8% [at 35.3 µM] (inactive)	–
CCOc1ccc2ccccc2c1C(=O)N[C@@H]1C(=O)N2[C@@H]1SC(C)(C)[C@@H]2C(=O)O	-1.53% [at 35.3 µM] (inactive)	–
COC(C)=O	-1.47% (inactive)	–
CCCC(=O)OCOC(=O)C1=C(C)NC(C)=C(C(=O)OC)C1c1cccc(Cl)c1Cl (stereo not given)	-7.55% [at 35.3 µM] (inactive)	–
O=c1[nH]c(=O)n([C@H]2C[C@H](O)[C@@H](CO)O2)cc1F	0.728% [at 35.3 µM] (inactive)	–
CCCCOC(=O)CO	4.14% (inactive)	–
COc1cc(/C=C/c2ccccc2)oc(=O)c1	-9.45% (inactive)	–
CCN(CCN)c1cccc(C)c1	–	inactive
Nc1nc(-c2ccccc2)cs1	3.28% (inactive)	–
CNc1ccc([N+](=O)[O-])cc1	-1.5% (inactive)	–
CC(C)(C)CC(C)(C)c1ccc(Nc2ccc(C(C)(C)CC(C)(C)C)cc2)cc1	1.28% [at 6.97 µM] (inactive)	–
Cc1ccc(O)c(N)c1	0.383% (inactive)	–
CC(C)OC(=O)C(O)(CC(=O)O)CC(=O)O	-0.284% (inactive)	–
[Cl][Pt-2]([Cl])([Cl])[Cl]	-6.72% (inactive)	–
COC1=C(OC)C(=O)C(CCCCCCCCCCO)=C(C)C1=O	0.368% [at 35.3 µM] (inactive)	–
C/C=C/C=C/COC(=O)C(C)C	2.25% (inactive)	–
Cc1ccc(O)c(O)c1	-1.36% (inactive)	–
CC[C@H](C)COC(=O)/C=C/c1ccc(N=Cc2ccc(OC)cc2)cc1	4.63% (inactive)	–
